Measurements as given in PubChem BioAssay AID1619 (SRMLSC, 2009).
In all, about 220,000 compounds went through this assay and about 830 (0.38%) were called active.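 How the source made its calls: active means compound inhibiting the enzyme by more than half at any dose during confirmatory dose-response retesting; inconclusive means strong single-dose inhibitors picked by rank but not retested; inactive means the rest.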 Not all results are given here. Entries with a potency or affinity are not part of this list.

Molecular target: Leucine aminopeptidase (Plasmodium falciparum (isolate 3D7)) (UniProt Q8IL11)
Test: P. falciparum M17LAP inhibitors, primary screen, biochemical, fluorogenic H-Leu-NHMec substrate, 1536-well (AID 1619);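 further: plate controls were full reaction with DMSO carrier for no effect and no enzyme background for full effect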
Details: recombinant M17LAP, H-Leu-NHMec fluorogenic kinetic assay; at 30 µM; hits give high values

Chain of Leucine aminopeptidase (Plasmodium falciparum (isolate 3D7)) (Q8IL11 whole entry, looked up): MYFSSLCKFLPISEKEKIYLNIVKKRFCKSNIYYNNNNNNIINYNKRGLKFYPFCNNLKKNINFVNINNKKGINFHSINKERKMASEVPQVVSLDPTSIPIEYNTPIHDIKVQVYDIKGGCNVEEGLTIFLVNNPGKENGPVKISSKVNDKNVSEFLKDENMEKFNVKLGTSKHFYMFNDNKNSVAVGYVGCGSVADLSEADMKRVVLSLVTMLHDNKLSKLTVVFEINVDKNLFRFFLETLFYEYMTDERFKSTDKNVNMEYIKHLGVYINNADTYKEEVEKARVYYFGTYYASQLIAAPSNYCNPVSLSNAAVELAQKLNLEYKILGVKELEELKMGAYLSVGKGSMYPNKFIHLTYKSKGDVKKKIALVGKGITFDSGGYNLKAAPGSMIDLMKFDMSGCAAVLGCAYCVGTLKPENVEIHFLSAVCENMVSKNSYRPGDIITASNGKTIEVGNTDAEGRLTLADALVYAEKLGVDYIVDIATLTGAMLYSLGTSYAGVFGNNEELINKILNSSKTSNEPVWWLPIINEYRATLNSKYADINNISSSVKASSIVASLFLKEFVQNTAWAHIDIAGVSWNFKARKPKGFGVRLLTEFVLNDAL

inhibition, inactive:
O=[N+]([O-])c1ccc(C[n+]2cccc3ccccc32)cc1 1.34%
O=C(CN1CCCCC1CO)c1ccc(OC(F)F)cc1 (configuration not stated) 6.93%
Cc1cc(NC(=O)CSc2ncnc3c2cnn3-c2cccc(Cl)c2)no1 1.8%
CCn1cc(Br)c(C(=O)NC(C)c2ccccc2)n1 (configuration not stated) -36.5%
Cc1csc(NC(=O)C2CCN(S(=O)(=O)c3ccc4c(c3)oc(=O)n4C)CC2)n1 8.23%
CC(C)(C)C(=O)N1N=C(c2cccc(NS(C)(=O)=O)c2)CC1c1cccs1 (configuration not stated) 29.7%
O=C(CCNS(=O)(=O)c1cccs1)Nc1nccs1 -0.31%
Nc1n[nH]c(C2CCCCC2)n1 -1.74%
O=C(Nc1n[nH]c(C2CCCCC2)n1)C1CCCCC1 -5.77%
Nn1c(SCc2ccccc2F)nnc1-c1ccncc1 1.35%
CCOC(=O)c1sc(NC(=O)Cn2nnc3sc4c(c3c2=O)CCCC4)nc1C -3.69%
Cn1c(CNC(=O)c2ccco2)nnc1SCC(=O)Nc1cccc(Br)c1 7.38%
C=CCn1c(CNC(=O)c2ccco2)nnc1SCC(=O)Nc1cccc(F)c1 14.5%
CCCn1cnc2c(=S)nc(N)[nH]c21 16.6%
COc1ccc(-c2cc(C(F)(F)F)nc(N3CCOCC3)n2)cc1 4.95%
c1ccc(-c2nnc(N3CCOCC3)nc2-c2ccccc2)cc1 5.71%
COc1ccc(N2CCN(c3nc(Cl)nc(N4CCOCC4)n3)CC2)cc1 11.3%
CC(C)c1ccc(-c2nc(N3CCCCCC3)nc3n[nH]c(N)c23)cc1 35.4%
CC(C)c1ccc(-c2nc(N3CCCC3)nc3n[nH]c(N)c23)cc1 27.7%
Nc1nc(N2CCOCC2)nc2ccccc12 -12%
COCCNC(=S)NNc1ccccc1[N+](=O)[O-] 0.4%
CC(C)=NOc1nc(N2CCOCC2)nc(N2CCOCC2)n1 -6.17%
CCOC(=O)Cn1nnnc1CN(Cc1ccccc1)Cc1cc2cc(CC)ccc2[nH]c1=O -7.17%
CCOC(=O)c1sc(NC(=O)CC)c(C#N)c1C -11.2%
O=C(CN1C(=O)CCC1=O)Nc1ccc(Cc2ccc(NC(=O)CN3C(=O)CCC3=O)cc2)cc1 1.75%
O=C(Cn1cnc2ccccc2c1=O)Nc1ccc2c(c1)OCCO2 5.1%
N#Cc1c(NC(=O)CSc2ccccn2)oc(-c2ccccc2)c1-c1ccccc1 3.85%
Cc1ccc(NC(=O)Cn2nnc3ccccc3c2=O)cc1 -0.57%
COC(=O)c1ccc(C)c(NC(=O)Cn2cnc3ccccc3c2=O)c1 54.1%
Cc1ccc(NC(=O)Cn2nnc3ccccc3c2=O)cc1C -2.19%
O=C(Cn1cnc2cc([N+](=O)[O-])ccc2c1=O)Nc1ccc2c(c1)CCC2 25.1%
N#Cc1c(NC(=O)CCn2cnc3ccccc3c2=O)oc(-c2ccccc2)c1-c1ccccc1 -1.46%
COc1ccc(NC(=O)Cn2cnc3ccccc3c2=O)cc1OC 14.4%
COC(=O)c1ccc(NC(c2ccc(Cl)cc2)P(=O)(OC)OC)cc1 (configuration not stated) 4.43%
CS(=O)(=O)N(CC(=O)Nc1ccc(S(=O)(=O)N2CCCC2)cc1)c1ccccc1 1.45%
Cn1c(SCC(=O)C(C)(C)C)nnc1-c1ccc(F)cc1 0.55%
CN(O)/C=C/C(=O)c1ccc(Br)cc1 -3.22%
C[C@@H]1C[C@H](O)c2cc(Cl)ccc2N1 5.04%
CCOC(=O)C1(CCCc2ccccc2)CCN(C(=O)CCc2cnccn2)CC1 -4.8%
CC(Oc1ccc2c(-c3ccccc3)cc(=O)oc2c1)C(=O)O (configuration not stated) 36.3%
COc1ccc(-c2cc(=O)oc3cc(OCC(C)=O)ccc23)cc1 10.9%
N#C/C(=C\c1cn[nH]c1-c1ccccc1Br)C(=O)O 4.87%
CCCc1cc(=O)n2[nH]c(NCc3ccccc3Cl)nc2n1 23%
Cc1cccc(N(C(=O)c2csnn2)C(C(=O)NC(C)(C)C)c2cccs2)c1 (configuration not stated) 9.85%
CCc1nc(N2CCN(C(C)=O)CC2)c(C#N)c2c1COC(C)(C)C2 -49.5%
O=C(c1cnn(C(=O)c2ccc(O)cc2)c1)c1ccccc1O -4.26%
O=C(c1cnn(-c2ccccc2)c1)c1ccccc1O -6.3%
CCCc1nnc(SCc2ccc(OC)cc2)n1N 9.43%
COc1ccc(-c2nc(-c3cccc(C(F)(F)F)c3)no2)cc1OC -5.65%
Cc1cccc(NC(=O)COc2ccc(/C=C\c3[nH]c(=O)[nH]c(=O)c3[N+](=O)[O-])cc2)c1 23.7%
NC(=O)CSc1nc(-c2ccccc2)c(-c2ccccc2)o1 -9.73%
CNC(=O)CSc1nc(-c2ccccc2)c(-c2ccccc2)o1 3.38%
CC(C)C(=O)Nc1ccc(NC(=O)c2ccccn2)cn1 7.94%
CNC(=O)c1sccc1S(=O)(=O)Cc1c(Cl)cccc1Cl 0.44%
CCOC(=O)c1sc(NC(=O)C2C3C=CC(C3)C2C(=O)O)nc1C (configuration not stated) 3.83%
CCOC(=O)c1c(NC(=O)C2C3C=CC(CC3)C2C(=O)O)sc(C)c1C (configuration not stated) 46.5%
CCOC(=O)c1c(NC(=O)C2CC2)sc(C)c1CC -1.68%
COC(=O)c1cc(C)sc1NC(=O)C1C2C=CC(CC2)C1C(=O)O (configuration not stated) 47%
CCOCCCn1c(=O)c(NC(=O)c2ccc(OCC)cc2)c2n(c1=S)CCCCC2 10.1%
O=C(NC1CCCC1)C1C2C=CC3(CN(Cc4cccs4)C(=O)C13)O2 (configuration not stated) -3.35%
O=C(NCC1CCCO1)C1C2C=CC3(CN(Cc4cccs4)C(=O)C13)O2 (configuration not stated) 15.4%
Cc1ccc(S(=O)(=O)N(C)CCCC(=O)NC(C)(C)C)cc1 -1.26%
O=C1CN(S(=O)(=O)c2ccc(Cl)cc2)CC(=O)N1CCc1ccccc1 -1.31%
COc1ccc(C2=Nn3c(nnc3-c3ccccc3OC)SC2)cc1OC 26.3%
CCOc1ccc(C2=Nn3c(nnc3-c3ccccc3OC)SC2)cc1 8.39%
CC(=O)Nc1nc(CCN2C(=O)c3ccccc3C2=O)cs1 0.9%
Cc1cccc2cc(C(c3nnnn3CC3CCCO3)N3CCCc4ccccc43)c(=O)[nH]c12 (configuration not stated) 10.5%
CC(C)c1ccc(O)c(NC(=O)c2cccnc2)c1 7.21%
CN1C2CCC1/C(=C\c1ccccc1)C(=O)/C2=C\c1ccccc1 5.66%
CN1C2CCC1/C(=C\c1ccccc1Cl)C(=O)/C2=C\c1ccccc1Cl 3.79%
O=c1[nH]cnc2scc(-c3cccs3)c12 -7.24%
COc1ccc(OC)c(S(=O)(=O)n2nnc3ccccc32)c1 56.9%
COc1ccc(Cl)cc1S(=O)(=O)n1nnc2ccccc21 49%
O=S(=O)(Nc1cccc(-c2ccc3nncn3n2)c1)c1ccc(Cl)s1 26.4%
CN(C)c1cccc(-c2nnc(SCCCC#N)o2)c1 -3.34%
CCOC(=O)Cc1csc(NC(=O)NC2(C(F)(F)F)Oc3ccc(Cl)cc3O2)n1 (configuration not stated) 52.5%
CCOC(=O)Cc1csc(NC(=O)NC2(C(F)(F)F)Oc3ccccc3O2)n1 6.11%
C=CCn1c(COC)nnc1SCC(=O)c1ccc(F)cc1 -1.58%
CC(C)(C)c1ccc(C(=O)NN2C(=O)CSC2=S)cc1 5.92%
Cc1ccc(C(=O)NN2C(=O)CSC2=S)cc1 33.1%
COc1ccccc1CNC(=O)CN1C(=O)C(C)N(c2ccc(C)cc2)C1=O (configuration not stated) -0.45%
Cc1c(NS(=O)(=O)c2ccccc2)c(=O)n(-c2ccccc2)n1C -14.2%
Cc1c(Nc2nc3ccccc3nc2NS(=O)(=O)c2cccs2)c(=O)n(-c2ccccc2)n1C 35.4%
Cc1ccc(Nc2nc3ccccc3nc2Nc2c(C)n(C)n(-c3ccccc3)c2=O)cc1 -3.59%
Cc1c(Nc2nc3ccccc3nc2N2CCN(c3ccccc3)CC2)c(=O)n(-c2ccccc2)n1C 9.74%
O=S(=O)(Nc1nc2ccccc2nc1NCC1CCCO1)c1cccc(Cl)c1 (configuration not stated) 12.2%
O=S(=O)(Nc1nc2ccccc2nc1NCCO)c1cccc(Cl)c1 45%
Cc1ccc(N(Cc2cc3ccccc3[nH]c2=O)S(=O)(=O)c2ccccc2)cc1 9.01%
CCN(CC)C(=O)CSc1nnc(-c2ccc(S(=O)(=O)N3CCCC3)cc2)o1 -8.97%
CCOC(=O)C1=NNC2C(=O)N(Cc3ccccc3)C(=O)C12 (configuration not stated) 5.31%
COC(=O)C1=C(C)N(c2ccc(OC)cc2)C(C)=C(C(=O)OC)C1c1ccc(OC)cc1 -14.2%
Cc1nc2ccccc2c2c1C(=O)NC2=O -0.48%
CCOC(=O)C1CCN(c2cc(=O)n(C3CCCCC3)c(=O)[nH]2)CC1 7.51%
CS(=O)(=O)N(CC(=O)Nc1ccc(S(=O)(=O)N2CCOCC2)cc1)c1ccccc1Cl 12.3%
COc1ccccc1Cn1[nH]nnc1=S 5.05%
COc1ccc([C@H]2[C@H](C(=O)OC(C)(C)C)N3N=Cc4ccccc4C3C23C(=O)c2ccccc2C3=O)c(OC)c1 (some centres not stated) 34.9%
COc1ccc([C@H]2[C@H](C(=O)OC(C)(C)C)N3N=Cc4ccccc4C3C23C(=O)c2ccccc2C3=O)cc1OC (some centres not stated) 21.8%
